Results taken from PubChem BioAssay (NCI).
Compounds without any hit were thinned out: in the full panel of roughly 79,000, 15% have a hit. Cut-off read from the data, not from the text of the source: active = growth inhibition above about 70%; inactive = the rest. Where a SMILES comes first, the peptide text is derived from it. [ ]: non-standard residue; d: D form. The star is where a group is joined. Cbz = O=C(OCc1ccccc1)*; Nva = CCC[CH](N)C(=O)O

Tests used:
[1] = NCI Yeast Anticancer Drug Screen. Data for the rad50 strain (AID 155);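 note: 0% = growth of vehicle-only cultures of the same strain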; details: S. cerevisiae rad50 strain growth inhibition; at 50.0 µM; active compounds read high
How it was run: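 A DNA repair-deficient yeast mutant serves as the test organism; compound-induced growth inhibition is calculated against vehicle-treated cells.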

[2] = NCI Yeast Anticancer Drug Screen. Data for the mec2-1 strain (AID 157); details: S. cerevisiae mec2-1 strain, at 50.0 µM, active compounds read high
How it was run: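 Growth inhibition is read against vehicle-treated controls after compound exposure of the mec2-1 yeast strain, which is defective in DNA damage repair or cell cycle control.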

[3] = NCI Yeast Anticancer Drug Screen. Data for the sgs1 mgt1 strain (AID 161);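 note: 0% = growth of cultures given vehicle only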; details: S. cerevisiae sgs1 mgt1 strain, at 50.0 µM, active compounds read high
How it was run: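 Compounds are added to genetically altered yeast, and growth is compared with cultures given vehicle alone to give percent inhibition.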

[4] = NCI Yeast Anticancer Drug Screen. Data for the cln2 rad14 strain (AID 165);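 note: 0% = growth equal to vehicle treated cultures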; details: S. cerevisiae cln2 rad14 strain, at 50.0 µM, active compounds read high
How it was run: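 Growth inhibition, relative to vehicle-treated controls, is the read-out. The test organism is a yeast strain with defined genetic alterations, cln2 rad14.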

[5] = NCI Yeast Anticancer Drug Screen. Data for the bub3 strain (AID 167); details: S. cerevisiae bub3 mutant strain, at 50.0 µM, active compounds read high
How it was run: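 Inhibition values come from growth of compound-treated mutant yeast normalised to vehicle-treated controls.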

[6] = NCI Yeast Anticancer Drug Screen. Data for the mlh1 rad18 strain (AID 175); details: S. cerevisiae mlh1 rad18 strain growth inhibition; at 50.0 µM; active compounds read high
How it was run: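 Cells of a genetically altered yeast strain, deficient in DNA damage repair, were treated with compound. Their growth was then compared with that of vehicle-treated cultures to give inhibition.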

Measured: growth inhibition

O=c1[nH][nH]c(=O)c2c1ccc1oc3ccccc3c12
inactive: [1] -13.8% | [2] 0.55% | [3] -20.7% | [4] 28.2% | [5] 2.55% | [6] 4.4%

O=C1c2ccccc2-c2c1cccc2[N+](=O)[O-]
inactive: [1] 48% | [2] 23.9% | [3] 9.55% | [4] -62.5% | [5] -18.3% | [6] 42.5%

c1ccc2c(CN3CCN(Cc4c[nH]c5ccccc45)CC3)c[nH]c2c1
inactive: [1] 17.1% | [2] -8.75% | [3] -14.5% | [4] -13.8% | [5] -2.8% | [6] -21.9%

NC(=S)N/N=C1\CCCCC1C(O)(C(F)(F)Cl)C(F)(F)Cl (centres undefined)
inactive: [1] -26.2% | [2] -33.8% | [3] -19.1% | [4] -8.9% | [5] -11.5% | [6] -25.2%

CCCCNC(C(=O)c1ccc(N(C)C)cc1)c1ccccc1 (centres undefined)
inactive: [1] 3.7% | [2] -10.6% | [3] -3.1% | [4] -8.15% | [5] 2.95% | [6] -13.9%

CN1OC(CO)CC12C1CC3CC(C1)CC2C3 (centres undefined)
inactive: [1] -41% | [2] -19.1% | [3] -53.5% | [4] -3.4% | [5] -42.7% | [6] -53.8%

CN(C)CCC(C(=O)C(C)(C)C)c1ccccn1 (centres undefined)
inactive: [1] -7.2% | [2] -9.2% | [3] -5.65% | [4] -19.4% | [5] -16.9% | [6] -0.6%

N/C(=N\S(=O)(=O)c1cc(C(F)(F)F)cc(C(F)(F)F)c1)c1ccncc1
inactive: [1] 4.95% | [2] 11.2% | [3] 23.9% | [4] 1.3% | [5] 19.6% | [6] 24.7%

CCOC(=O)c1c(C)nc(C)nc1N
inactive: [1] 0.2% | [2] -2.5% | [3] -9.85% | [4] -41.5% | [5] -22.1% | [6] 2%

CCOC(=O)C1(C(=O)OCC)OC(=O)NC2=C1CCCC2
inactive: [1] -13.3% | [2] -29.1% | [3] -8.6% | [4] -15.7% | [5] -1.95% | [6] -23.9%

COc1cc(OC)c(NC(=O)Nc2ccc([N+](=O)[O-])cc2OC)cc1Cl
inactive: [1] -21.6% | [2] -17.6% | [3] -7.15% | [4] -49.1% | [5] 1.25% | [6] -7.2%

O=C(c1ccccc1CO)N1CCCCC1
inactive: [1] 10.8% | [2] 2.2% | [3] -1.55% | [4] -69% | [5] -9.2% | [6] -20.4%

CCCCCCCCCCCCCC(=O)N(CCCCCCCCC)CC(O)C(O)C(OC1OC(CO)C(O)C(O)C1O)C(O)CO (centres undefined)
inactive: [1] -13.8% | [2] -41.4% | [3] -17.4% | [4] -28.4% | [5] -49.1% | [6] -56.5%

Nc1ncnc2c1N=C(c1ccccc1)CC(c1ccccc1)N2 (centres undefined)
inactive: [1] -8.75% | [2] -5.15% | [3] -4.15% | [4] 3.15% | [5] -35.4% | [6] 2.6%

N#CC(C(=O)CCCC(=O)Nc1ccc(Cl)cc1Cl)c1ccccc1 (centres undefined)
inactive: [1] -39% | [2] -13.6% | [3] -6.95% | [4] 13.2% | [5] -16% | [6] -28.1%

CC(C)(C)c1ccc(OCCCCl)c(CCl)c1
inactive: [1] 23.4% | [2] 2.75% | [3] 10.1% | [4] 7.65% | [5] 52% | [6] 12.6%

CCCC(NC(=O)OCc1ccccc1)C(=O)NC(CO)C(=O)O (centres undefined) (Cbz-[Nva]-Ser-OH; configuration not given here)
inactive: [1] 24.6% | [2] 4.15% | [3] 9.05% | [4] 26.6% | [5] 8.25% | [6] 8.05%

O=C1Cc2ccccc2NC(c2ccccc2)C1S(=O)(=O)c1ccccc1 (centres undefined)
inactive: [1] 7.05% | [2] 4.35% | [3] 9.3% | [4] -2.15% | [5] -0.05% | [6] 19.6%

CCCCCCc1cn([C@H]2C[C@H](O)[C@@H](CO)O2)c(=O)[nH]c1=O
inactive: [1] -5.6% | [2] -5.4% | [3] 7.2% | [4] -12.8% | [5] 3% | [6] 9.15%
